# PubChem BioAssay AID1159580 (chemical genetic matrix, 2015)
# Hit rate of the full screen: of about 5,500 compounds, about 2,000 (36%) were called active. Inconclusive results (about 18%) are left out. This is one part of the list. Unmarked numbers belong to inactive results. No stated cut-off is given here; in the data, active means normalized growth mostly below about 0.91 (no sharp cut-off); inconclusive means no clear call, values can overlap the other calls; inactive means mostly above about 0.92.
# Assay: chemical genetic growth profiling, strain panel (AID 1159580);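 further: tested at 20 µM; growth read once vehicle control cultures reached saturation at 30 °C; 1 = growth at the plate median or of vehicle wells; lower values mean less growth of the strain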
# Conditions: growth OD
# [1] = S. cerevisiae deletion strains, locus YAL013W, strain DEP1, active compounds read low
# [2] = S. cerevisiae deletion strains, locus YBR229C, strain ROT2, active compounds read low
# [3] = S. cerevisiae deletion strains, locus YDL101C, strain DUN1, active compounds read low
# [4] = S. cerevisiae deletion strains, locus YDL134C, strain PPH21, active compounds read low
# [5] = S. cerevisiae deletion strains, locus YDR150W, strain NUM1, active compounds read low
# [6] = S. cerevisiae deletion strains, locus YEL061C, strain CIN8, active compounds read low
# [7] = S. cerevisiae deletion strains, locus YGR078C, strain PAC10, active compounds read low
# [8] = S. cerevisiae deletion strains, locus YHR030C, strain SLT2, active compounds read low
# [9] = S. cerevisiae deletion strains, locus YHR087W, strain rtc3, active compounds read low
# [10] = S. cerevisiae deletion strains, locus YJR043C, strain POL32, active compounds read low
# [11] = S. cerevisiae deletion strains, locus YJR075W, strain HOC1, active compounds read low
# [12] = S. cerevisiae deletion strains, locus YLR039C, strain RIC1, active compounds read low
# [13] = S. cerevisiae deletion strains, locus YLR058C, strain SHM2 (second series), active compounds read low
# [14] = S. cerevisiae deletion strains, locus YLR085C, strain ARP6, active compounds read low
# [15] = S. cerevisiae deletion strains, locus YLR262C, strain YPT6, active compounds read low
# [16] = S. cerevisiae deletion strains, locus YML094W, strain GIM5, active compounds read low
# [17] = S. cerevisiae deletion strains, locus YMR219W, strain ESC1, active compounds read low
# [18] = S. cerevisiae deletion strains, locus YMR263W, strain SAP30, active compounds read low
# [19] = S. cerevisiae deletion strains, locus YNL153C, strain GIM3, active compounds read low
# [20] = S. cerevisiae deletion strains, locus YNL298W, strain CLA4 (second series), active compounds read low
# [21] = S. cerevisiae deletion strains, locus YNL322C, strain KRE1, active compounds read low
# [22] = S. cerevisiae deletion strains, locus YNR030W, strain Alg12, active compounds read low
# [23] = S. cerevisiae deletion strains, locus YPL055C, strain LGE1, active compounds read low
# [24] = S. cerevisiae deletion strains, locus YPL241C, strain CIN2, active compounds read low
# [25] = S. cerevisiae deletion strains, locus YPR135W, strain CTF4, active compounds read low
smiles,measurement,setting,value
COC(=O)c1ccccc1CSc1nccc(C(F)(F)F)n1,normalized growth,[1],0.963
same,normalized growth,[2],0.938
same,normalized growth,"S. cerevisiae deletion strains, locus YCL061C, strain MRC1, active compounds read low",0.956
same,normalized growth,[3],0.978
same,normalized growth,[4],0.86 (active)
same,normalized growth,[5],0.939
same,normalized growth,[6],0.917
same,normalized growth,[7],0.927
same,normalized growth,"S. cerevisiae deletion strains, locus YGR229C, strain SMI1, active compounds read low",0.969
same,normalized growth,[8],0.671 (active)
same,normalized growth,[9],0.913
same,normalized growth,[10],0.957
same,normalized growth,[11],0.882 (active)
same,normalized growth,"S. cerevisiae deletion strains, locus YKL190W, strain CNB1, active compounds read low",0.931
same,normalized growth,[12],0.743 (active)
same,normalized growth,[13],0.959
same,normalized growth,[14],0.661 (active)
same,normalized growth,[15],0.752 (active)
same,normalized growth,[16],0.946
same,normalized growth,[17],0.969
same,normalized growth,[18],0.975
same,normalized growth,[19],0.952
same,normalized growth,[20],0.895
same,normalized growth,[21],0.962
same,normalized growth,[22],0.861 (active)
same,normalized growth,[23],0.849
same,normalized growth,[24],0.859
same,normalized growth,[25],0.657
same,normalized growth,"S. cerevisiae strains, strain wild type, active compounds read low",0.926
CCOC(=O)c1cnc2c(c(C)nn2C)c1Sc1nnc(SC)s1,normalized growth,"S. cerevisiae deletion strains, locus YAR019C, strain CDC15, active compounds read low",0.847 (active)
same,normalized growth,"S. cerevisiae deletion strains, locus YBL105C, strain PKC1, active compounds read low",0.872 (active)
same,normalized growth,"S. cerevisiae deletion strains, locus YBR135W, strain CKS1, active compounds read low",0.874 (active)
same,normalized growth,"S. cerevisiae deletion strains, locus YBR136W, strain MEC1, active compounds read low",0.867 (active)
same,normalized growth,"S. cerevisiae deletion strains, locus YBR160W, strain CDC28, active compounds read low",0.876 (active)
same,normalized growth,"S. cerevisiae deletion strains, locus YDL017W, strain CDC7, active compounds read low",0.875 (active)
same,normalized growth,"S. cerevisiae deletion strains, locus YDL028C, strain MPS1, active compounds read low",0.882 (active)
same,normalized growth,[3],0.911 (active)
same,normalized growth,"S. cerevisiae deletion strains, locus YDL108W, strain KIN28, active compounds read low",0.899
same,normalized growth,"S. cerevisiae deletion strains, locus YDL132W, strain cdc53, active compounds read low",0.841 (active)
same,normalized growth,"S. cerevisiae deletion strains, locus YDL214C, strain PRR2, active compounds read low",0.796
same,normalized growth,"S. cerevisiae deletion strains, locus YDR052C, strain DBF4, active compounds read low",0.89 (active)
same,normalized growth,"S. cerevisiae deletion strains, locus YDR054C, strain cdc34, active compounds read low",0.779 (active)
same,normalized growth,"S. cerevisiae deletion strains, locus YDR226W, strain ADK1, active compounds read low",0.871 (active)
same,normalized growth,"S. cerevisiae deletion strains, locus YDR477W, strain SNF1, active compounds read low",0.719
same,normalized growth,"S. cerevisiae deletion strains, locus YER123W, strain YCK3, active compounds read low",0.615 (active)
same,normalized growth,"S. cerevisiae deletion strains, locus YER133W, strain GLC7, active compounds read low",0.657 (active)
same,normalized growth,"S. cerevisiae deletion strains, locus YFL009W, strain cdc4, active compounds read low",0.851 (active)
same,normalized growth,"S. cerevisiae deletion strains, locus YFL029C, strain CAK1, active compounds read low",0.845 (active)
same,normalized growth,"S. cerevisiae deletion strains, locus YFR003C, strain YPI1, active compounds read low",0.887 (active)
same,normalized growth,"S. cerevisiae deletion strains, locus YFR019W, strain FAB1, active compounds read low",0.73 (active)
same,normalized growth,"S. cerevisiae deletion strains, locus YFR028C, strain CDC14, active compounds read low",0.891 (active)
same,normalized growth,"S. cerevisiae deletion strains, locus YGR040W, strain KSS1, active compounds read low",0.742
same,normalized growth,"S. cerevisiae deletion strains, locus YGR052W, strain FMP48, active compounds read low",0.847
same,normalized growth,"S. cerevisiae deletion strains, locus YGR092W, strain DBF2, active compounds read low",0.431 (active)
same,normalized growth,[8],0.565 (active)
same,normalized growth,"S. cerevisiae deletion strains, locus YHR079C, strain IRE1, active compounds read low",0.649
same,normalized growth,"S. cerevisiae deletion strains, locus YHR082C, strain KSP1, active compounds read low",0.779
same,normalized growth,"S. cerevisiae deletion strains, locus YHR205W, strain SCH9, active compounds read low",0.744
same,normalized growth,"S. cerevisiae deletion strains, locus YIL147C, strain SLN1, active compounds read low",0.857 (active)
same,normalized growth,"S. cerevisiae deletion strains, locus YJL095W, strain BCK1, active compounds read low",0.69
same,normalized growth,"S. cerevisiae deletion strains, locus YJL128C, strain PBS2, active compounds read low",0.945
same,normalized growth,"S. cerevisiae deletion strains, locus YJL157C, strain FAR1, active compounds read low",0.739
same,normalized growth,"S. cerevisiae deletion strains, locus YJR016C, strain ILV3, active compounds read low",0.859 (active)
same,normalized growth,"S. cerevisiae deletion strains, locus YJR066W, strain TOR1 (second series), active compounds read low",0.497 (active)
same,normalized growth,"S. cerevisiae deletion strains, locus YJR066W, strain TOR1, active compounds read low",0.644
same,normalized growth,"S. cerevisiae deletion strains, locus YKL048C, strain ELM1, active compounds read low",0.902
same,normalized growth,"S. cerevisiae deletion strains, locus YKL067W, strain YNK1, active compounds read low",0.821
same,normalized growth,"S. cerevisiae deletion strains, locus YKL101W, strain HSL1, active compounds read low",0.865
same,normalized growth,"S. cerevisiae deletion strains, locus YKL193C, strain SDS22, active compounds read low",0.859 (active)
same,normalized growth,"S. cerevisiae deletion strains, locus YKL203C, strain TOR2, active compounds read low",0.683 (active)
same,normalized growth,"S. cerevisiae deletion strains, locus YLR113W, strain HOG1, active compounds read low",0.505 (active)
same,normalized growth,"S. cerevisiae deletion strains, locus YLR133W, strain CKI1, active compounds read low",0.808
same,normalized growth,"S. cerevisiae deletion strains, locus YLR403W, strain SFP1, active compounds read low",0.549 (active)
same,normalized growth,"S. cerevisiae deletion strains, locus YML070W, strain DAK1, active compounds read low",0.759
same,normalized growth,"S. cerevisiae deletion strains, locus YMR001C, strain CDC5, active compounds read low",0.855 (active)
same,normalized growth,"S. cerevisiae deletion strains, locus YMR205C, strain PFK2 (second series), active compounds read low",0.859
same,normalized growth,"S. cerevisiae deletion strains, locus YMR277W, strain FCP1, active compounds read low",0.852 (active)
same,normalized growth,"S. cerevisiae deletion strains, locus YNL006W, strain LST8, active compounds read low",0.881 (active)
same,normalized growth,"S. cerevisiae deletion strains, locus YNL020C, strain ARK1, active compounds read low",0.802
same,normalized growth,"S. cerevisiae deletion strains, locus YNL161W, strain CBK1, active compounds read low",0.88 (active)
same,normalized growth,"S. cerevisiae deletion strains, locus YNL183C, strain NPR1, active compounds read low",0.715
same,normalized growth,"S. cerevisiae deletion strains, locus YNL207W, strain RIO2, active compounds read low",0.844 (active)
same,normalized growth,"S. cerevisiae deletion strains, locus YNL222W, strain SSU72, active compounds read low",0.867 (active)
same,normalized growth,"S. cerevisiae deletion strains, locus YNL307C, strain MCK1 (second series), active compounds read low",0.596 (active)
same,normalized growth,"S. cerevisiae deletion strains, locus YOL078W, strain AVO1, active compounds read low",0.859 (active)
same,normalized growth,"S. cerevisiae deletion strains, locus YOL136C, strain PFK27, active compounds read low",0.714
same,normalized growth,"S. cerevisiae deletion strains, locus YOR061W, strain CKA2, active compounds read low",0.813
same,normalized growth,"S. cerevisiae deletion strains, locus YOR119C, strain RIO1, active compounds read low",0.77
same,normalized growth,"S. cerevisiae deletion strains, locus YOR231W, strain MKK1, active compounds read low",0.701
same,normalized growth,"S. cerevisiae deletion strains, locus YOR329C, strain SCD5, active compounds read low",0.872 (active)
same,normalized growth,"S. cerevisiae deletion strains, locus YPL031C, strain PHO85, active compounds read low",0.67
same,normalized growth,"S. cerevisiae deletion strains, locus YPL153C, strain RAD53, active compounds read low",0.62 (active)
same,normalized growth,"S. cerevisiae deletion strains, locus YPL204W, strain HRR25, active compounds read low",0.667
same,normalized growth,"S. cerevisiae deletion strains, locus YPL209C, strain IPL1, active compounds read low",0.886 (active)
same,normalized growth,"S. cerevisiae deletion strains, locus YPL256C, strain CLN2, active compounds read low",0.789 (active)
same,normalized growth,"S. cerevisiae deletion strains, locus YPR025C, strain CCL1, active compounds read low",0.879 (active)
same,normalized growth,"S. cerevisiae deletion strains, locus YPR106W, strain ISR1, active compounds read low",0.934
same,normalized growth,"S. cerevisiae deletion strains, locus YPR111W, strain DBF20, active compounds read low",0.928
same,normalized growth,"S. cerevisiae deletion strains, strain NNK1, active compounds read low",0.917
same,normalized growth,"S. cerevisiae deletion strains, strain TSCII, active compounds read low",0.846 (active)
CCOC(=O)c1cnc2nc(SC)nn2c1N,normalized growth,[1],0.997
same,normalized growth,[2],1
same,normalized growth,[3],0.955
same,normalized growth,[4],0.995
same,normalized growth,[5],0.968
same,normalized growth,[6],1
same,normalized growth,[7],0.971
same,normalized growth,[8],0.855
same,normalized growth,[9],0.994
same,normalized growth,[10],0.935
same,normalized growth,[11],0.984
same,normalized growth,[12],1.03
same,normalized growth,[13],0.994
same,normalized growth,[14],0.88
same,normalized growth,[15],1.01
same,normalized growth,[16],0.942
same,normalized growth,[17],0.993
same,normalized growth,[18],0.983
same,normalized growth,"S. cerevisiae deletion strains, locus YMR307W, strain GAS1, active compounds read low",0.909
same,normalized growth,"S. cerevisiae deletion strains, locus YNL128W, strain TEP1, active compounds read low",0.988
same,normalized growth,[19],0.956
same,normalized growth,[20],0.968
same,normalized growth,[21],0.998
same,normalized growth,[22],0.982
same,normalized growth,[23],0.942
same,normalized growth,[24],0.982
same,normalized growth,[25],0.894
